From PubChem BioAssay
Shown are actives, neighbours in structure and some others; about 1.3% of the full set was active somewhere.
GLD-1 TGE inh – GLD-1/TGE RNA complex disruptors, primary screen, biochemical, fluorescence polarization; purified GLD-1 + fluorescein TGE RNA; inhibition, % at 5.96 µM; 320,000 compounds, 0.44% hits; AID 2280, 2010;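 active = percent inhibition above a per-plate cutoff, the plate mean of test compounds plus 3 SD, cut at about 30% in these data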
EBV gp42 inh – Epstein-Barr virus gp42 inhibitors, primary screen, biochemical, uHTS, fluorescence polarization. Glycoprotein 42 (Epstein-Barr virus (strain AG876)), Q1HVG2. Fluorescence polarization binding assay, mP read-out. inhibition, % (tested at 21.74 µM). 220,000 compounds, 0.42% hits; in the data active = inhibition above about 50%
E coli Lon inh – inhibitors of E. coli Lon protease, primary screen, biochemical, fluorescence polarization; P0A9M0; purified E. coli Lon protease; inhibition, % at 7.94 µM; 360,000 compounds, 0.42% hits; AID 602123, 2011; in the data active = inhibition above about 13%, passing the limit was not always enough
Bcl-xL primary – inhibitors of human Bcl-xL, primary screen, biochemical, fluorescence polarization, HTS. Bcl-2-like protein 1 (Homo sapiens), Q07817. GST-Bcl-xL / FITC-Bim BH3 peptide fluorescence polarization. inhibition, % at 10.9 µM. 320,000 compounds, 0.7% hits;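 active = inhibition above the mean of all tested compounds plus 3 SD, cutoff set per campaign, cut at about 30% in these data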;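 note: inhibitors lower millipolarization by displacing the labeled peptide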
MEX-5 binding – MEX-5 zinc finger RNA-binding disruptors – biochemical, C. elegans, fluorescence polarization, MLPCN library, primary screen. MEX-5/FITC-TCR2 RNA binding; hits give low values. Zinc finger protein mex-5 (Caenorhabditis elegans), Q9XUB2. AID 1832, 2009. activity score (negative = inhibition of binding), % at 10 µM. 300,000 compounds, 0.38% hits;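 active = inhibition past about -25% in most replicates, and total fluorescence under double the plate's negative control median, limit read from the data; inconclusive = replicates evenly split on the limit, or fluorescence at least double controls; inactive = too little inhibition in most replicates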
Target sequence (Q9XUB2 whole entry, looked up): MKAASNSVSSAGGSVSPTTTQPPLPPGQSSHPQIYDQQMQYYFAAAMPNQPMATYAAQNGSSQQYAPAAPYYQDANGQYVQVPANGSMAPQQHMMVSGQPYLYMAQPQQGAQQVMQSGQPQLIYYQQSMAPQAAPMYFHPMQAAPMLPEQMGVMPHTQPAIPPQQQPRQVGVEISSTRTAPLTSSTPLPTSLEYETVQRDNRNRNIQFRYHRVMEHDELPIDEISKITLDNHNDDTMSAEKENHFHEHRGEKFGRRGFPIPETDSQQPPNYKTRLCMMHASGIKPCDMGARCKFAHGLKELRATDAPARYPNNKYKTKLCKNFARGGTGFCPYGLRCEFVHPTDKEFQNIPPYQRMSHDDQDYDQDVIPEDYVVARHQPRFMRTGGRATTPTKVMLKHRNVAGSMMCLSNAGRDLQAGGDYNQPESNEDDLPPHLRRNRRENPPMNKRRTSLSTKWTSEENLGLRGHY
E coli Lon conf – E. coli Lon protease inhibitor retest, confirmation, biochemical, fluorescence polarization; shares compounds with E coli Lon inh; purified E. coli Lon; inhibition, % at 7.94 µM; 1,400 compounds, 31% hits; in the data active = inhibition above about 16%
A number is an active result; 0 = inactive; ? = inconclusive; - = not tested or not shown; + = active, no number.

SMILES	GLD-1 TGE inh	EBV gp42 inh	E coli Lon inh	Bcl-xL primary	MEX-5 binding	E coli Lon conf
CCCNC(=O)c1cc(S(=O)(=O)N2CCCCC2)ccc1N1CCOCC1	0	-	0	0	0	-
Cc1ccc(CNC(=O)C2(S(=O)(=O)c3ccccc3)CC=CC2)cc1	0	-	0	0	0	-
Clc1ccc(-c2nc3ccc(Cl)cn3c2Cc2ccsc2)cc1	-	-	25.3	-	-	0
Cc1cc(Br)cn2c(Cc3ccsc3)c(-c3ccccc3)nc12	-	-	23.8	-	-	0
Cc1ccc(CNC(=O)c2cc3ccccc3oc2=O)cc1	0	-	0	0	0	-
Clc1ccc2nc(-c3ccccc3)c(Cc3ccsc3)n2c1	-	-	17.7	-	-	0
CCCCC1=CC2=C(c3ccco3)C(=O)C(C)(OC(=O)c3ccc(OC)cc3)C(=O)C2=CN1CCCCO (configuration not stated)	42.2	0	37.2	79.3	0	0
CCOc1cc(-c2ccc(N)c(OCC)c2)ccc1N	126.8	145.5	51.6	148.2	-	98.2
CCN(CC)CCN1C(=O)c2cccc3cc(N)cc(c23)C1=O	72.0	101.2	+	123.6	-68.6	52.7
O=C(Cn1sc2ccccc2c1=O)NC12CC3CC(CC(C3)C1)C2	0	0	16.1	0	0	0
O=C(CCC1CCCC1)NC1CCCCC1	0	0	15.3	0	0	0
Cc1ccc(/C=C2\Oc3cc(OC(=O)N4CCOCC4)ccc3C2=O)cc1	0	0	0	0	0	-
Cc1ccc(S(=O)(=O)N2CCn3cccc3C2C)cc1 (configuration not stated)	0	-	20.6	0	-	0
C#CCNC(=O)C1=C[C@@H](c2coc3ccccc3c2=O)C[C@@H](OCCCCO)O1	0	0	18.9	0	0	29.2
CCc1cccc(CC)c1N1C(=O)C2=C(SCCCS2)C1=O	-	-	180.4	-	-	159.6
CCCCCC(C)NC(=O)c1cc(S(=O)(=O)N2CCCCC2)ccc1N1CCOCC1 (configuration not stated)	0	-	22.0	0	-	0
O=C(O)C1CCCC2CN3CCc4c([nH]c5ccccc45)C3C(O)C21 (configuration not stated)	34.8	-	20.3	86.4	0	0
COc1ccc(NC(=O)CN(C)C(=O)CCc2c[nH]c3ccccc23)cc1	0	-	32.2	0	0	0
CCOC(=O)c1cnc2c(C)cccc2c1NCc1ccco1	0	0	0	0	0	-
CCCCC1=CC2=C(c3ccco3)C(=O)C(C)(OC(=O)c3ccc(OC)cc3)C(=O)C2=CN1CC1CC1 (configuration not stated)	0	0	39.2	0	0	20.3
CCOC(=O)C1CCCN(C(=O)CN2C(=O)/C(=C/c3ccc(OC)cc3)Oc3ccccc32)C1 (configuration not stated)	0	0	0	0	0	-
O=C1c2cccc3cccc(c23)C(=O)N1CCO	-	-	0	-	-	-
Cc1cc(C)c[n+](C2=C([O-])c3ccccc3C(=O)/C2=N\S(=O)(=O)c2cccs2)c1	0	0	0	0	0	-
COc1ccc(NC2CCCN(C(=O)c3cccc(C)n3)C2)cc1OC (configuration not stated)	0	-	0	0	0	-
Cc1ccc(C2C(C(=O)c3cccs3)=C(O)C(=O)N2c2nnc(C)s2)cc1 (configuration not stated)	101.5	123.0	29.3	96.0	-67.0	60.7
SMILES	GLD-1 TGE inh	EBV gp42 inh	E coli Lon inh	Bcl-xL primary	MEX-5 binding	E coli Lon conf
O=c1oc2ccccc2cc1-c1nc(-c2cccs2)cs1	139.0	112.5	39.3	0	?	45.5
CCOC(=O)N1CCN(CC(=O)c2ccc(O)cc2O)CC1	40.8	-	25.2	0	?	29.5
O=C(c1ccc2c(c1)OCO2)[C@@H]1[C@@H]2C(=O)N(C3CCCCC3)C(=O)[C@@H]2C2c3ccccc3C=CN21 (some centres not stated)	-	0	0	-	0	-
COc1ccc(CCNC(=O)C2CCC(C(C)(C)C)CC2)cc1OC (configuration not stated)	0	-	0	0	0	-
Cn1nc(C(C)(C)C)cc1C(=O)N1CCCC(c2cc(C(=O)Nc3ccccc3Cl)no2)C1 (configuration not stated)	-	-	0	-	-	-
Cc1ccc(/C=C2\SC(=S)N(Cc3ccccc3)C2=O)o1	0	0	0	0	-	-
O=C(Cn1sc2ccccc2c1=O)Nc1ccccc1	-	-	0	-	-	-
Cc1ccc(CNC(=O)C2CCN(S(=O)(=O)c3c(C)noc3/C=C/N(C)C)CC2)cc1	0	-	0	0	0	-
Fc1ccccc1C(c1nnnn1Cc1ccc2c(c1)OCO2)N1CCN(Cc2ccco2)CC1 (configuration not stated)	0	0	15.8	0	0	0
Cc1cccn2c(=O)c(C=O)c(Cl)nc12	0	0	0	0	0	-
NC(=O)c1ncn([C@@H]2O[C@H](CNC(=O)[C@H](N)CSCc3ccccc3)[C@@H](O)[C@H]2O)n1	-	-	24.4	-	-	0
COc1ccc(NC(=O)COc2ccccc2C)cc1S(=O)(=O)N1CCCCC1	0	-	0	0	0	-
CCN(CC)C(=O)[C@H]1CC(CC(=O)NCCCN(C)C)C(=O)N2CCc3c([nH]c4ccc(OC)cc34)[C@]12C (some centres not stated)	-	-	+	-	-	0
Cc1ccc(-c2nc3c(C)cc(Br)cn3c2Cc2ccsc2)cc1	-	-	0	-	-	-
Cc1ccc2c(nc3s/c(=C\c4ccc(-c5ccccc5C(=O)O)o4)c(=O)n32)c1C	0	-	0	0	0	-
CCOC(=O)c1c2c3c(c(Cl)ccc3[nH]c1=O)C(=O)c1ccccc1-2	-	0	17.2	-	0	38.1
CC(C)c1cc(C(=O)N/N=C/c2c[nH]c3ccccc23)n[nH]1	0	0	24.8	0	0	0
CN(C)S(=O)(=O)N1CCN(CC(=O)Nc2ccc(F)cc2)CC1	0	-	0	0	0	-
Clc1ccc2nc(-c3ccco3)c(Cc3ccsc3)n2c1	-	-	0	-	-	-
CCCc1nc2ccc(Cl)cn2c1Cc1ccsc1	-	-	25.0	-	-	0
CCOC(CNC(=O)C1CCN(S(=O)(=O)c2ccc3nc4c(c(C(=O)O)c3c2)CCCCC4)CC1)OCC	0	-	0	0	0	-
CCN1C(=O)[C@H]2[C@H]3CN=C(SCc4ccc(Cl)cc4)N3[C@@](C)(C(=O)OC)[C@H]2C1=O	-	-	0	-	-	-
Nc1cc2c3c(cccc3c1)C(=O)N(CCN1CCCC1)C2=O	35.6	94.6	93.7	124.6	-28.1	82.1
CSCCC(NC(=O)c1ccco1)C(=O)N1CCCCCCC1 (configuration not stated)	0	-	21.5	0	0	0
O=C1c2cccc3cc([N+](=O)[O-])cc(c23)C(=O)N1CCN1CCCC1	-	0	86.7	-	0	47.2
[O-][n+]1ccccc1/C=C/c1ccccc1	0	-	0	0	0	-
